Experimental data from the supplement of paper PMC11732987, “Enantioselective OTUD7B fragment discovery through chemoproteomics screening and high-throughput optimisation” (Communications Chemistry, 2025).

Key:
Test in all cases: log2 ratio of Biotin-Ahx-Ub-VS probe labelling (fragment/DMSO); higher = less target engagement (more negative = stronger competition), active = hit call of the paper (q ≤ 0.05, log2 ratio ≤ -1)
Conditions in all cases: compound concentration: 200 uM; treatment time: 3 h
ALG13 = molecular target: T1, ALG13 (UniProt Q9NP73)
T1 sequence (whole entry): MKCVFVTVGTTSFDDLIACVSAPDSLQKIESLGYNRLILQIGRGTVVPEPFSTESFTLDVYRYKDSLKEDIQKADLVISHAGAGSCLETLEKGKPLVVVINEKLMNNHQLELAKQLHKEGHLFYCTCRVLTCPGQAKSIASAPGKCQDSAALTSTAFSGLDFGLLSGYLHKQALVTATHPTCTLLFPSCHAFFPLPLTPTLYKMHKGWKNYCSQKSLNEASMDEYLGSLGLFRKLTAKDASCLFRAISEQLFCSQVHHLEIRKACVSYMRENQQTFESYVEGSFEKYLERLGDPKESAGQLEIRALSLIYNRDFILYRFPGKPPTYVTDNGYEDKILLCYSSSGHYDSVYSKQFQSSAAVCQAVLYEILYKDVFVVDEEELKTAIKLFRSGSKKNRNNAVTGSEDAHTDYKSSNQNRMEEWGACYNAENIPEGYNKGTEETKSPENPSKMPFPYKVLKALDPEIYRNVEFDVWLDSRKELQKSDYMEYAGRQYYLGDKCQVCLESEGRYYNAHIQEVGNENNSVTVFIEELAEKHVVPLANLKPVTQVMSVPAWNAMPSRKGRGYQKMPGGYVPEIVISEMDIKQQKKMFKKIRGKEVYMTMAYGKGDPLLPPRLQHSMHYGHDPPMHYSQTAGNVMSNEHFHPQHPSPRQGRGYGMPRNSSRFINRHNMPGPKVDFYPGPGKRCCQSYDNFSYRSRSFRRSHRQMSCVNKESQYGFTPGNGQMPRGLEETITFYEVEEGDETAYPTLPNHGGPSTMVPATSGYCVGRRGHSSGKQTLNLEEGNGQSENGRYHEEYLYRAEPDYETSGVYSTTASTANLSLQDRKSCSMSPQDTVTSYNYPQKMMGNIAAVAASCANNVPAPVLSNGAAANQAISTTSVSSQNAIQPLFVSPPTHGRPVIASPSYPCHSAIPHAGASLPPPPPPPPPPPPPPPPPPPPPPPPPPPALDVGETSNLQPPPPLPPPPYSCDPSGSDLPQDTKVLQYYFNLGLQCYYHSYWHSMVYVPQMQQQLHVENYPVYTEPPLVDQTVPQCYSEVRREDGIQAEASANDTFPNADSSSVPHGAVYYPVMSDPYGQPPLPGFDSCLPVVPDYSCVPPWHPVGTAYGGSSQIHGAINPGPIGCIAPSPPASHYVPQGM
Summary of the method: (§1)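 In triplicate, 495 µg of HEK293T lysate per sample was incubated with fragment at 200 µM or vehicle for 3 h. Biotin-Ahx-Ub-VS was then added to 0.5 µM final for 1 h, and labelled DUBs were captured with NeutrAvidin, digested with LysC and trypsin, and measured by diaPASEF LC-MS/MS. Data are average log2 fragment/vehicle ratios by unpaired t-test from global-median-normalised Spectronaut label-free quantities, restricted to proteins with ≥2 unique peptides.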

ATXN3 = ATXN3 (UniProt P54252)
Summary of the method: as §1

BAP1 = molecular target: T2, BAP1 (UniProt Q92560)
T2 sequence (whole entry): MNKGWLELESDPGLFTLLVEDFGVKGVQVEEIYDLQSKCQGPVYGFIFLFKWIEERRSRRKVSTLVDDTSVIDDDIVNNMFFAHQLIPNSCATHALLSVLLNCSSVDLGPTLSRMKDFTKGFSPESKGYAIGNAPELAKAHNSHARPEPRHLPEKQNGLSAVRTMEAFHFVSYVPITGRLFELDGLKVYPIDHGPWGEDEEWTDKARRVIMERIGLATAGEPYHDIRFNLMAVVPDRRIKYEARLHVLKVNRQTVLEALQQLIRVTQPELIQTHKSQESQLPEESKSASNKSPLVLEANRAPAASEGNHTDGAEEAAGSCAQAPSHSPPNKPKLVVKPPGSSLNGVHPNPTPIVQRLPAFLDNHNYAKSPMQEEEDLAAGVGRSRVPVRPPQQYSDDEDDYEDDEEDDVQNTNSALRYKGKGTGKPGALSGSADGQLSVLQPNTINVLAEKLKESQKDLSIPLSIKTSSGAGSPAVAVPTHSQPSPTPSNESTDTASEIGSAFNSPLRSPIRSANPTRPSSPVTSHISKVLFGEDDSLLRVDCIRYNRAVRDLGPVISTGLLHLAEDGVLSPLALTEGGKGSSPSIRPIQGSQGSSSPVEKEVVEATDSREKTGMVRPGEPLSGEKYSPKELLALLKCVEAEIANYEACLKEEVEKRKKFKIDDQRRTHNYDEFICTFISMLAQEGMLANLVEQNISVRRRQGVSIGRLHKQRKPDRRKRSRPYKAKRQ
Summary of the method: as §1

EIF3F = EIF3F (UniProt O00303)
Summary of the method: as §1

EIF3H = EIF3H (UniProt O15372)
Summary of the method: as §1

FAM105A = molecular target: T3, FAM105A (UniProt Q9NUU6)
T3 sequence (whole entry): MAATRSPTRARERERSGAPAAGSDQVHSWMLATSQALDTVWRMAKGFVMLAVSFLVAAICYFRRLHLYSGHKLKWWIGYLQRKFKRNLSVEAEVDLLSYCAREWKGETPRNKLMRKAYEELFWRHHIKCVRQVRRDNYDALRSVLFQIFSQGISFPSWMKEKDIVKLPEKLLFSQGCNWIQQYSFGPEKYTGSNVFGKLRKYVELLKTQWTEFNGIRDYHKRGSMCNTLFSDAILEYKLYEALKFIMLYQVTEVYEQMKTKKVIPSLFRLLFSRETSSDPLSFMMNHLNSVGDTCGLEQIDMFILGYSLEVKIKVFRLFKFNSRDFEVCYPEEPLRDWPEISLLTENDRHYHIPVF
Summary of the method: as §1

OTUB1 = OTUB1 (UniProt Q96FW1)
Summary of the method: as §1

OTUD4 = molecular target: T4, OTUD4 (UniProt Q01804)
T4 sequence (whole entry): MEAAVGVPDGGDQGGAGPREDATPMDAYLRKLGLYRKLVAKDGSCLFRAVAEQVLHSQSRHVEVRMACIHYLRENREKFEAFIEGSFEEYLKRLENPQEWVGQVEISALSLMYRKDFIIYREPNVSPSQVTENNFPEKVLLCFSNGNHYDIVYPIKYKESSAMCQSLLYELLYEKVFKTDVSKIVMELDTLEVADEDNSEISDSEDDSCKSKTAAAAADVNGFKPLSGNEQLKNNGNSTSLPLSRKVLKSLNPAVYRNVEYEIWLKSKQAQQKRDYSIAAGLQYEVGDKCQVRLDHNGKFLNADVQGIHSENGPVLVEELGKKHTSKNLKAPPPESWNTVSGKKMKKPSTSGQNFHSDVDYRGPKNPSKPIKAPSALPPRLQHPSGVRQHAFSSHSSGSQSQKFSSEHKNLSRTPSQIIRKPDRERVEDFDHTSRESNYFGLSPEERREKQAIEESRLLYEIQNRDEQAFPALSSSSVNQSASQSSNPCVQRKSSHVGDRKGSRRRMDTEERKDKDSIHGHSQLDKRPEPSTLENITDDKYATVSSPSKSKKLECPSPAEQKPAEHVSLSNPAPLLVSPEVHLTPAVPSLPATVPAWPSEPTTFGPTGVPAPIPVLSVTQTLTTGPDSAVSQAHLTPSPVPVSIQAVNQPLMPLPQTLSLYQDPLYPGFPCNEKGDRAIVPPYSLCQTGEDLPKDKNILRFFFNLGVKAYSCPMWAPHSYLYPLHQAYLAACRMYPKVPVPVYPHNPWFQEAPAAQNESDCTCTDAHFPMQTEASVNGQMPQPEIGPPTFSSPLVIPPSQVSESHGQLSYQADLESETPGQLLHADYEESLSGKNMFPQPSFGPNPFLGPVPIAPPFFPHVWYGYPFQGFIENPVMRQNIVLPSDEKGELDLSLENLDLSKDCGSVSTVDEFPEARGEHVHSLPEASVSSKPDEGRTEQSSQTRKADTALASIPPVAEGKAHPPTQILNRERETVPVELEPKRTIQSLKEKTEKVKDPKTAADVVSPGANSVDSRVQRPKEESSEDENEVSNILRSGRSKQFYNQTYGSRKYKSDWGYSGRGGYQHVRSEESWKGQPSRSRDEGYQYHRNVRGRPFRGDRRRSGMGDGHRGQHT
Summary of the method: as §1

OTUD5 = molecular target: T5, OTUD5 (UniProt Q96G74)
T5 sequence (whole entry): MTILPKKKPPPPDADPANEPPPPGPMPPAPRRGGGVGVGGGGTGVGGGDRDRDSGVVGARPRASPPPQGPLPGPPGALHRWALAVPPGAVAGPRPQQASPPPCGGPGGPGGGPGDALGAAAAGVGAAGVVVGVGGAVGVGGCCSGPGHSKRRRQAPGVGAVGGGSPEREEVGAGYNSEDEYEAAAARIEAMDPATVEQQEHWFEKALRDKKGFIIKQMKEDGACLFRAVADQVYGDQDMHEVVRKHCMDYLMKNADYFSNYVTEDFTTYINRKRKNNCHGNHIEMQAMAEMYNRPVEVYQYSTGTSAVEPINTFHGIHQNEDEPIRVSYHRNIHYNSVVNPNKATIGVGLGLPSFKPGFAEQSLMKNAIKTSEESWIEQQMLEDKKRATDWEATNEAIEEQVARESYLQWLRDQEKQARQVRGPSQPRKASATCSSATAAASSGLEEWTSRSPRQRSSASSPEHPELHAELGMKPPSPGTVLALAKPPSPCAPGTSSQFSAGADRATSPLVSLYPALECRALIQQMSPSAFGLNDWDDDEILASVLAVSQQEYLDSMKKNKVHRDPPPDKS
Summary of the method: as §1

Measured: log2 ratio of Biotin-Ahx-Ub-VS probe labelling

OTUB1, sequence (Q96FW1 whole entry): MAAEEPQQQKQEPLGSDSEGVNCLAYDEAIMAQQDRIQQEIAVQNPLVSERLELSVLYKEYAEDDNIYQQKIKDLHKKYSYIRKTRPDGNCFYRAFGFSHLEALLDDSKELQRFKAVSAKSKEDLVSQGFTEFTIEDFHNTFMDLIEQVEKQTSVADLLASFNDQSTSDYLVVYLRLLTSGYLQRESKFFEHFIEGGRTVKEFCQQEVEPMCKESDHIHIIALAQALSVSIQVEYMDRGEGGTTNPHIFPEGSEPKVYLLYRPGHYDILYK
EIF3H, sequence (O15372 whole entry): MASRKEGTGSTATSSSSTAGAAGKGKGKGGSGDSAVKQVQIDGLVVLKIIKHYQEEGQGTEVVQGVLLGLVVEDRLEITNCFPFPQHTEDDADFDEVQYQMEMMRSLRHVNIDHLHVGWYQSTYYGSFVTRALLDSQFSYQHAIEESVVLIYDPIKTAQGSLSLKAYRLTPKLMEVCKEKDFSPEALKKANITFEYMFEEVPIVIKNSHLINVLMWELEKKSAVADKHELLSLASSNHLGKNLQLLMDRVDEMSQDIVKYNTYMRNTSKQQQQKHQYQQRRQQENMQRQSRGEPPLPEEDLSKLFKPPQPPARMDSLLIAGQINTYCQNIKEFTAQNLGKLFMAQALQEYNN
EIF3F, sequence (O00303 whole entry): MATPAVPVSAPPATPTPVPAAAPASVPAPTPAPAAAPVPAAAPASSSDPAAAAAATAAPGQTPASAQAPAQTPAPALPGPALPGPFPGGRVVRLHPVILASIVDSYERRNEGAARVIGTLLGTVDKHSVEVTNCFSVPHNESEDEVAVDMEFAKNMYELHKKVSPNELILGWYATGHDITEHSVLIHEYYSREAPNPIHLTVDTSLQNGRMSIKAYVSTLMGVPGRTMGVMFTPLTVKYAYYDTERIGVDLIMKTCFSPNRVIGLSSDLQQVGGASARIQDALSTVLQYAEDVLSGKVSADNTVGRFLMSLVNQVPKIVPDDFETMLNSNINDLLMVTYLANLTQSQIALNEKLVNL
ATXN3, sequence (P54252 whole entry): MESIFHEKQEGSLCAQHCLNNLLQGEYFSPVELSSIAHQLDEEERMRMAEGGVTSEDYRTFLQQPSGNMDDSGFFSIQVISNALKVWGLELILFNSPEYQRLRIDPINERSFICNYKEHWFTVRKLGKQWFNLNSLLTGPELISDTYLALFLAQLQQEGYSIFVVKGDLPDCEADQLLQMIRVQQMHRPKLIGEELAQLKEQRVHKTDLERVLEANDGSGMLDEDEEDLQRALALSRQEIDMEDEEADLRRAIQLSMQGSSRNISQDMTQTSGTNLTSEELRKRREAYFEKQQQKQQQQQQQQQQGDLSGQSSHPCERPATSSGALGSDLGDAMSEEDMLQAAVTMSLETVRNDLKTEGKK

CCN1C(=O)C2CN(C(=O)CCl)CCN2C1=O (centres undefined)
inactive: ALG13 0.104 | ATXN3 -0.84 | BAP1 -0.369 | EIF3F -0.18 | EIF3H 0.0778 | FAM105A -0.218 | OTUB1 -0.315 | OTUD4 -0.523 | OTUD5 -0.206
